According to PubChem BioAssay (NCATS):
Results filed as inconclusive are left out. Where a call stands in place of a potency, no number is given. A number with no mark means an inactive call. Calls of active or inactive are those of the source. Calls follow the shape of the dose curve; as a rule, active = well fitted curve in the direction sought with a large enough effect; inconclusive = small, poorly fitted or top-dose-only effect, or another doubt; inactive = no such curve, though single readings can be large; an effect the other way counts as inactive or inconclusive.

Assays:
[1] = molecular target: Rap guanine nucleotide exchange factor 3 (Homo sapiens) (UniProt O95398); experiment: Confirmatory qHTS for agonist of cAMP-regulated guanine nucleotide exchange factor 3 (EPAC1) (AID 1645881);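 also: EPAC1 catalysed release of BODIPY-GDP from Rap1B seen as fluorescence loss; nearly all actives have a fitted effect of over 75% in size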
Chain of Rap guanine nucleotide exchange factor 3 (Homo sapiens) (O95398 whole entry, looked up): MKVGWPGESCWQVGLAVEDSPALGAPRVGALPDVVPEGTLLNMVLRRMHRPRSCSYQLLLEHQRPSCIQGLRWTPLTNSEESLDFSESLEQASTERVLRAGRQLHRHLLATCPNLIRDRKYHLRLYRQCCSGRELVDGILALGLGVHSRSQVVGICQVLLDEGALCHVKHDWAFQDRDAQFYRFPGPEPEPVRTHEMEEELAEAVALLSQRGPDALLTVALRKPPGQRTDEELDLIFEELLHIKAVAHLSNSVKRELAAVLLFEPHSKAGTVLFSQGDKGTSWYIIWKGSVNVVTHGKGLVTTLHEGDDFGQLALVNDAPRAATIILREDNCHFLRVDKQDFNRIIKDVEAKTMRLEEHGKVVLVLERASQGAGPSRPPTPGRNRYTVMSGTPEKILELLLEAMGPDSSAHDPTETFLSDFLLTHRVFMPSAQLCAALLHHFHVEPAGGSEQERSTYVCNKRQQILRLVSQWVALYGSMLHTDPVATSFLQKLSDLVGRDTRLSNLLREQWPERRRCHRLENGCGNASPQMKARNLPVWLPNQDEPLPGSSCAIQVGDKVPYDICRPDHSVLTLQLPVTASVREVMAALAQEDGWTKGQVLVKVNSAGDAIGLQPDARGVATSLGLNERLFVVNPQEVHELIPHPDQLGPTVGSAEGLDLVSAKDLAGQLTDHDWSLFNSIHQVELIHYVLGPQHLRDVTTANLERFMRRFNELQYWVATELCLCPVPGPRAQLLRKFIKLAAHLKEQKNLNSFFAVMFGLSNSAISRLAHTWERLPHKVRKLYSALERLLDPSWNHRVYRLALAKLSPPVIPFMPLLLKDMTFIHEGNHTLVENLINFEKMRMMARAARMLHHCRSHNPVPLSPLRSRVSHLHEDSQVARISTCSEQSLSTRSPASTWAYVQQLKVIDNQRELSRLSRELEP

[2] = molecular target: Rap guanine nucleotide exchange factor 4 (Homo sapiens) (UniProt Q8WZA2); experiment: Confirmatory qHTS for agonist of cAMP-regulated guanine nucleotide exchange factor 4 (EPAC2) (AID 1645884);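 also: nucleotide exchange releases bodipy-GDP from Rap1 and this lowers its fluorescence; nearly all actives have a fitted effect of over 65% in size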
Chain of Rap guanine nucleotide exchange factor 4 (Homo sapiens) (Q8WZA2 whole entry, looked up): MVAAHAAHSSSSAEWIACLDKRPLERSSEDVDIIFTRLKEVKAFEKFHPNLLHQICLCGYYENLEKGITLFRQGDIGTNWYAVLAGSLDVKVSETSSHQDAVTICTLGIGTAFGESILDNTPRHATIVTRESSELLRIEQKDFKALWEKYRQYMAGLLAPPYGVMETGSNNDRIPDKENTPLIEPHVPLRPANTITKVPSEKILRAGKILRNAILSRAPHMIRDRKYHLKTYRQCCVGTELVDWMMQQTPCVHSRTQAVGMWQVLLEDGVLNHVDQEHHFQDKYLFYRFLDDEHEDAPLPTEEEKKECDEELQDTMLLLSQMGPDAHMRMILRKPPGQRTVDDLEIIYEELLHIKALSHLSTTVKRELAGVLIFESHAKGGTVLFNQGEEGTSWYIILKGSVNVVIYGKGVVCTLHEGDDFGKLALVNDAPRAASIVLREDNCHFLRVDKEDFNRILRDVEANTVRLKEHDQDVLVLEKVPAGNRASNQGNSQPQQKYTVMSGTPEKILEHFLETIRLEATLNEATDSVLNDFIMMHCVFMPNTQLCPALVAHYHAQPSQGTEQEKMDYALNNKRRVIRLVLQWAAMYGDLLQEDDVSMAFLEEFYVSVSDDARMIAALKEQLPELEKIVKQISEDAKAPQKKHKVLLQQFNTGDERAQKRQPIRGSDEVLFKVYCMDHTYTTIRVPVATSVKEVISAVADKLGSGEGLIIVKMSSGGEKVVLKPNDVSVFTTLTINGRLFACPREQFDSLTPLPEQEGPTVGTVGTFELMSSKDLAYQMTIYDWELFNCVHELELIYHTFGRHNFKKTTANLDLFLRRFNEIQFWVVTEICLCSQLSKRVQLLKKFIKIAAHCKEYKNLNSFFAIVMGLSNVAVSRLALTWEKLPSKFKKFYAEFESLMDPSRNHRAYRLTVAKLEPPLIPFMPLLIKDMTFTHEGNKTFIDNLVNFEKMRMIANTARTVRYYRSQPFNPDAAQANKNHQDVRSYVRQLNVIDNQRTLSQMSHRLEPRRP

[3] = molecular target: Rap guanine nucleotide exchange factor 4 (Homo sapiens) (UniProt Q8WZA2); experiment: Confirmatory qHTS for antagonist of cAMP-regulated guanine nucleotide exchange factor 4 (EPAC2) (AID 1645885); also: nearly all actives have a fitted effect of over 25% in size; also: potency is read from the fitted curve at half-maximal effect

SMILES	Potency [1]	Potency [2]	Potency [3]	activation [2]	outcome [3]
Cc1ccccc1CN1C(=O)C(C)Sc2ccc(-c3ccco3)cc21 (stereo unspecified)	inactive	inactive	inactive	–	–
COc1cc(CNc2ccc(O)cc2)cc(Br)c1OCc1ccccc1F	inactive	–	inactive	0.373% [at 17.1 µM, percent relative to cAMP agonist control]	–
NS(=O)(=O)c1ccc2c(c1)C1C=CCC1C(C1CC=CCC1)N2 (stereo unspecified)	inactive	–	inactive	6.51% [at 17.1 µM, percent relative to cAMP agonist control]	–
O=C(Nc1cc(Cl)cc(Cl)c1)c1ccc(F)c(S(=O)(=O)NC2CCCC2)c1	inactive	inactive	–	–	inactive [at 12.7 µM]
Cc1ccc(C)n1-c1nn(S(=O)(=O)c2ccccc2)c2cccc(F)c12	inactive	inactive	13.5 µM (active)	–	–
COc1ccc(S(=O)(=O)/N=C2/NC(=O)/C(=C\c3cc(OC)c(OC)cc3[N+](=O)[O-])S2)cc1	inactive	–	inactive	0% [at 17.1 µM, percent relative to cAMP agonist control]	–
Cc1nc2c(OCc3ccc(OC(F)F)cc3)cccn2c1N(C)C(=O)CCC1CCCC1	inactive	inactive	26.9 µM (active)	–	–
CC(C)C(CCNC(=O)CC(Cc1ccccc1)c1ccco1)c1ccco1 (stereo unspecified)	inactive	–	inactive	3.03% [at 17.1 µM, percent relative to cAMP agonist control]	–
Cc1ccc(C2c3c(-c4cc(C)ccc4O)n[nH]c3C(=O)N2Cc2ccco2)cc1 (stereo unspecified)	inactive	inactive	–	–	inactive [at 12.7 µM]
NC(=O)c1c(NC(=O)CSc2nnc(-c3ccco3)n2N)sc2c1CCCC2	inactive	inactive	inactive	–	–
Cc1ccc(N=C2NC(=O)/C(=C/C=C/c3ccco3)S2)cc1	inactive	inactive	inactive	–	–
C#CCN(Cc1nc(N2CCOCC2)c2ccc(Cl)cc2n1)Cc1ccco1	inactive	inactive	17.5 µM (active)	–	–
Cc1ccc(O)c(-c2n[nH]c3c2C(c2ccccc2F)N(Cc2ccco2)C3=O)c1 (stereo unspecified)	inactive	inactive	inactive	–	–
Oc1c(Br)cc(Br)cc1CNc1cccc2cccnc12	inactive	inactive	26.9 µM (active)	–	–
CCc1cc(-c2n[nH]c(C)c2-c2ccccc2Cl)c(O)cc1OC	inactive	inactive	inactive	–	–
Oc1ccc(N=Cc2ccc(OCc3ccccc3)cc2)cc1	inactive	–	inactive	11.9% [at 17.1 µM, percent relative to cAMP agonist control]	–

SMILES	Potency [1]	Potency [2]	Potency [3]	activation [2]	outcome [3]
COC(=O)c1ccc(CSc2nc3scc(-c4cccs4)c3c(=O)[nH]2)o1	inactive	inactive	inactive	–	–
C[C@@H]1CN([C@@H](C)CO)C(=O)c2ccccc2-c2ccccc2CO[C@@H]1CN(C)S(=O)(=O)c1ccc(C(F)(F)F)cc1	inactive	–	inactive	1.26% [at 17.1 µM, percent relative to cAMP agonist control]	–
CCN1CCc2c(sc(NC(=O)c3cc4ccccc4cc3OC)c2C(N)=O)C1	inactive	–	inactive	8.91% [at 17.1 µM, percent relative to cAMP agonist control]	–
CCc1nc2ccc(C(=O)Nc3ccc(OC)c(OC)c3)cn2c1N(C)CCC(C)C	inactive	–	inactive	6.16% [at 17.1 µM, percent relative to cAMP agonist control]	–
CC(C)N(Cc1ccccc1)C(=O)c1nc(-c2ccc(Cl)cc2)n2c1CCCCC2	inactive	inactive	–	–	inactive [at 12.7 µM]
COc1ccc(SC[C@H](C)CN2CC[C@H](C(C)(C)C)CCC2=O)cc1	inactive	inactive	35 µM (active)	–	–
CC(=O)N1CCC[C@H]1C(=O)NCC1Cc2cc(-c3cccc(OC(F)(F)F)c3)ccc2O1 (stereo partly specified)	inactive	inactive	44.1 µM (active)	–	–
C/C(=N\Nc1ccc([N+](=O)[O-])cc1)c1ccc(O)cc1	inactive	inactive	26.9 µM (active)	–	–
Cc1cccc(NC(=O)CSCC(=O)Nc2cccc(S(=O)(=O)N3CCCCCC3)c2)c1	inactive	–	inactive	8.94% [at 17.1 µM, percent relative to cAMP agonist control]	–
COC(=O)[C@]12CCCCC=C1N(Cc1ccco1)C(=O)[C@H](CC(=O)NCc1cccs1)C2	inactive	inactive	inactive	–	–
Cc1ccc(NCc2nc3ccccc3n2CCOc2ccccc2)cc1	inactive	inactive	inactive	–	–
CCN(CC)c1ccccc1/C=C/[n+]1ccc(CCCCI)c2ccccc21	inactive	inactive	49.4 µM (active)	–	–
O=C1NC[C@@H](Cc2cccc3ccccc23)N(CCc2cc(C(F)(F)F)cc(C(F)(F)F)c2)C1=O	inactive	inactive	inactive	–	–
CC(NS(=O)(=O)OCC(Cl)(Cl)Cl)c1ccc(C(C)(C)C)cc1 (stereo unspecified)	inactive	–	inactive	4.78% [at 17.1 µM, percent relative to cAMP agonist control]	–
O=C(Nc1ccccc1)C1=C(O)CC(c2ccc(Cl)cc2)N2CCN=C12 (stereo unspecified)	inactive	inactive	inactive	–	–
CN(C)c1ccc(C(=O)Nc2sc(Nc3ccccc3)nc2C(N)=O)cc1	inactive	inactive	inactive	–	–
